According to PubChem BioAssay (NCATS):
Inconclusive results are not listed. Active and inactive are the calls of the source. The call rests on the fitted dose curve; in most records, active means well fitted inhibition curve with a large enough effect; inconclusive means small, poorly fitted or top-dose-only effect; inactive means no such curve, though single readings can be large or run the other way.

Assay: qHTS to identify inhibitors of the type 1 interferon - major histocompatibility complex class I in skeletal muscle: primary screen against the NCATS Mechanism Interrogation Plate v5.0 (MIPE) Libary (AID 1347411); further: nearly all actives have a fitted effect of over 65% in size;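 on activity change, negative = inhibition: plate controls were vehicle for no effect and reference inhibitor for full effect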
Conditions: iHSKM cells + IFN-b, HiBiT-tagged MHC-I luminescence, 24 h; series mostly up to 45.8 µM; activity change, negative = inhibition: at the top concentration
How it was run: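 Luminescence from HiBiT-tagged endogenous HLA-B*08:01 served as the MHC class I read-out. CRISPR-engineered C25cl48 human myoblasts received 4.0 ng/ml IFN-beta plus compound for 24 hrs, with an 11-point, 1:3 series topping at 46 uM final.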
Potency means the concentration at half of the fitted maximal effect.

SMILES | activity change, negative = inhibition | Potency
CC(C)(F)C[C@H](N[C@@H](c1ccc(-c2ccc(S(C)(=O)=O)cc2)cc1)C(F)(F)F)C(=O)NC1(C#N)CC1 | 4.21% (inactive) | –
N#Cc1c(N(CC(=O)O)CC(=O)O)sc(C(=O)O)c1CC(=O)O | 0.636% (inactive) | –
O=C(CC12CC3CC(CC(C3)C1)C2)Nc1cccc2nc(NCCNCCO)ccc12 | -10.4% (inactive) | –
CCn1c(-c2nonc2N)nc2cncc(CNC3CCNCC3)c21 | -13.7% (inactive) | –
CC[C@@H]([C@H](C)O)n1ncn(-c2ccc(N3CCN(c4ccc(OCC5CO[C@@](Cn6cncn6)(c6ccc(F)cc6F)C5)cc4)CC3)cc2)c1=O (stereo partly specified) | -4.4% (inactive) | –
O=C(O)Cc1cccc(OCCCN(Cc2cccc(C(F)(F)F)c2Cl)CC(c2ccccc2)c2ccccc2)c1 | -22.2% (inactive) | –
Cc1cccc(-c2[nH]c(C(C)(C)C)nc2-c2ccc3c(c2)OCO3)n1 | -22.5% (inactive) | –
CNC(=O)c1cc(Oc2ccc(NC(=O)Nc3ccc(Cl)c(C(F)(F)F)c3)c(F)c2)ccn1 | – | 23.4 µM (active)
Cc1cc2nc3c(=O)[nH]c(=O)nc-3n(CC(O)C(O)C(O)CO)c2cc1C (stereo unspecified) | -14.3% (inactive) | –
CCOC(=O)c1c(CSc2ccccc2)n(C)c2cc(Br)c(O)c(CN(C)C)c12 | -11.2% (inactive) | –
CN1CCN(c2ncc(-c3cc(Cl)cc(Cl)c3Cl)c(N)n2)CC1 | -12.1% (inactive) | –
Nc1[nH]nc2nnc(-c3c(-c4ccccc4)nn4ccccc34)cc12 | -17.8% (inactive) | –
COc1cc2nccc(Oc3ccc(NC(=O)Nc4cc(C)on4)c(Cl)c3)c2cc1OC | – | 13.1 µM (active)
NC[C@H]1O[C@H](O[C@@H]2[C@@H](O)[C@@H](O[C@H]3O[C@H](CO)[C@@H](O)[C@H](N)[C@@H]3O)[C@H](N)C[C@@H]2N)[C@H](O)[C@@H](O)[C@H]1O | 1.08% (inactive) | –
N#Cc1ccc(Oc2ccc3c(c2)COB3O)cc1 | -29.9% (inactive) | –
O=C(O)CCC=CCC[C@@H]1[C@H](N2CCCCC2)[C@@H](O)C[C@@H]1OCc1ccc(-c2ccccc2)cc1 | -2.76% (inactive) | –
CN(C(Cc1ccc(OS(=O)(=O)c2cccc3cnccc23)cc1)C(=O)N1CCN(c2ccccc2)CC1)S(=O)(=O)c1cccc2cnccc12 (stereo unspecified) | 3.42% (inactive) | –
Cc1cc(-c2ncc(CC(=O)Nc3ccc(-c4cnccn4)cn3)cc2C)ccn1 | -18.6% (inactive) | –

SMILES | activity change, negative = inhibition | Potency
CNC(=O)c1c(-c2ccc(F)cc2)oc2cc(N(CCO)S(C)(=O)=O)c(C3CC3)cc12 | -9.35% (inactive) | –
Cc1cc(NC(=O)Nc2ccc(N(C)C)cc2)c2cc(F)cc(F)c2n1 | -24.1% [at 15.5 µM] (inactive) | –
Cc1cnc(-c2cc(N3CCN(C(=O)CCS(C)(=O)=O)CC3)ncc2Cl)c(C)c1 | 0.273% (inactive) | –
COc1ccc2nc3cc(Cl)ccc3c(Nc3cc(CN4CCCC4)c(O)c(CN4CCCC4)c3)c2n1 | – | 18.6 µM (active)
CC1=C(C(=O)Nc2cc3cn[nH]c3cc2F)C(c2ccc(C(F)(F)F)cc2)CC(=O)N1 (stereo unspecified) | -20.8% (inactive) | –
Cn1c(=O)c(Oc2ccc(F)cc2F)cc2cnc(NC3CCOCC3)nc21 | -4.83% (inactive) | –
Cc1cccc(Nc2nc(N[C@@H]3CCCC[C@H]3N)ncc2C(N)=O)c1 | – | 13.1 µM (active)
CCCC1OC2C[C@@H]3[C@H]4CCC5=CC(=O)C=C[C@]5(C)[C@H]4C(O)C[C@]3(C)[C@]2(C(=O)CO)O1 (stereo partly specified) | -6.78% (inactive) | –
CN1CC(=O)NC1=NC(=O)Nc1cccc(Cl)c1 | -16% (inactive) | –
CCCCCCCCCCCCCCCC(=O)O[C@H]1[C@@H](O)[C@@H](O)[C@@H]([C@H](NC(=O)[C@@H]2C[C@@H](CCC)CN2C)[C@H](C)Cl)O[C@@H]1SC | 5.8% (inactive) | –
O=C(O)CCNc1cc(N2CCc3ccccc3CC2)nc(-c2ccccn2)n1 | 4.69% (inactive) | –
COc1ccc2c(c1)c(C1=C(c3c[nH]c4ccccc34)C(=O)NC1=O)cn2CCCN(C)C | – | 20.8 µM (active)
CC(C)C[C@@H](N)[C@H](O)C(=O)N[C@H](C(=O)N[C@H](C(=O)N[C@@H](CC(=O)O)C(=O)O)C(C)C)C(C)C | 8.43% (inactive) | –
CN[C@@H]1CN(c2ccc3c(=O)c(C(=O)O)cn(-c4nccs4)c3n2)C[C@@H]1OC | – | 5.09 µM (active)
CC1CNc2c(cccc2S(=O)(=O)N[C@@H](CCCN=C(N)N)C(=O)N2CC[C@@H](C)C[C@@H]2C(=O)O)C1 (stereo partly specified) | -9.42% (inactive) | –
CCCCC(F)(F)[C@@]1(O)CC[C@H]2[C@H](CC(=O)[C@@H]2CCCCCCC(=O)O)O1 | -1.06% (inactive) | –
CS(=O)(=O)c1ccc(C2=C(c3ccccc3)C(=O)OC2)cc1 | -6.84% (inactive) | –
O=C(O)c1nc(=O)[nH]c(=O)[nH]1 | -11.5% [at 15.5 µM] (inactive) | –
